From PubChem BioAssay (EPA / NIEHS)
The source made the active and inactive calls. How the source made its calls: active means hit-call score of the fitted dose curve at least 0.9, where 1 is the maximum; inactive means score below 0.9.

Columns and labels:
[1] = ATG_GLI_CIS: Attagene CIS-FACTORIAL HepG2 Assay for human Zinc Finger Protein GLI1 (AID 2282945); settings: HepG2, Attagene cis-factorial reporter mRNA, GLI element; actives raise or lower the signal
Summary of the method: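 Transiently transfected HepG2 cells report endogenous transcription factor activity via cis-element-driven reporter units. After 24 h compound exposure, reporter mRNA was measured by RT-PCR with capillary electrophoresis; bidirectional fitting against DMSO baseline.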

[2] = ATG_GRE_CIS: Attagene CIS-FACTORIAL HepG2 Assay for human Glucocorticoid Response Elements (GRE) (AID 2282947); settings: HepG2 GRE cis-reporter, Attagene multiplex mRNA; actives raise or lower the signal
Summary of the method: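 Endogenous transcription factor activity is read through cis-element reporter constructs transiently transfected into HepG2 cells. After 24 h treatment, labelled RT-PCR products are resolved by capillary electrophoresis; DMSO sets baseline for bidirectional curve fitting.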

[3] = ATG_ISRE_CIS: Attagene CIS-FACTORIAL HepG2 Assay for human Interferon Regulatory Factor 1 (IRF1) binding to an Interferon-Stimulated Response Element (ISRE) (AID 2282948); settings: HepG2 ISRE cis-reporter (Attagene), mRNA transcription readout; actives raise or lower the signal
Summary of the method: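 Transfected HepG2 (multiple reporter transcription units, cis elements) dosed 24 h. RNA → oligo(dT) RT → PCR → 6-FAM primer extension → HpaI → CE. DMSO = negative control/baseline.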

[4] = ATG_M_32_CIS: Attagene CIS-FACTORIAL HepG2 Assay for M32 Transcription Factor (Internal Marker) (AID 2282949); settings: HepG2 Attagene cis-factorial M32 reporter, mRNA; actives raise or lower the signal;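 further: background control marker of the multiplexed CIS panel rather than a real target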
Summary of the method: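 Internal background marker read-out: RT-PCR/capillary electrophoresis fluorescence of reporter transcripts from transiently transfected HepG2 cells after 24 h chemical exposure. Activity fitted bidirectionally relative to DMSO negative control.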

[5] = ATG_M_06_CIS: Attagene CIS-FACTORIAL HepG2 Assay for M06 Transcription Factor (Internal Marker) (AID 2282950); settings: HepG2 Attagene CIS-FACTORIAL M06 internal marker reporter; actives raise or lower the signal
Summary of the method: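 HepG2 cells transiently transfected with cis-regulated multiple reporter transcription units were exposed to chemical for 24 h; reporter mRNA was quantified by RT-PCR, 6-FAM primer labelling, HpaI digestion and capillary electrophoresis, fitted bidirectionally against DMSO.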

[6] = molecular target: Hypoxia-inducible factor 1-alpha (Homo sapiens) (UniProt Q16665); assay: ATG_HIF1a_CIS: Attagene CIS-FACTORIAL HepG2 Assay for human Hypoxia Inducible Factor 1 (HIF1A) (AID 2282951); settings: HepG2 Attagene cis-factorial HIF1a reporter transcription; actives raise or lower the signal
Chain of Hypoxia-inducible factor 1-alpha (Homo sapiens) (Q16665 whole entry, looked up): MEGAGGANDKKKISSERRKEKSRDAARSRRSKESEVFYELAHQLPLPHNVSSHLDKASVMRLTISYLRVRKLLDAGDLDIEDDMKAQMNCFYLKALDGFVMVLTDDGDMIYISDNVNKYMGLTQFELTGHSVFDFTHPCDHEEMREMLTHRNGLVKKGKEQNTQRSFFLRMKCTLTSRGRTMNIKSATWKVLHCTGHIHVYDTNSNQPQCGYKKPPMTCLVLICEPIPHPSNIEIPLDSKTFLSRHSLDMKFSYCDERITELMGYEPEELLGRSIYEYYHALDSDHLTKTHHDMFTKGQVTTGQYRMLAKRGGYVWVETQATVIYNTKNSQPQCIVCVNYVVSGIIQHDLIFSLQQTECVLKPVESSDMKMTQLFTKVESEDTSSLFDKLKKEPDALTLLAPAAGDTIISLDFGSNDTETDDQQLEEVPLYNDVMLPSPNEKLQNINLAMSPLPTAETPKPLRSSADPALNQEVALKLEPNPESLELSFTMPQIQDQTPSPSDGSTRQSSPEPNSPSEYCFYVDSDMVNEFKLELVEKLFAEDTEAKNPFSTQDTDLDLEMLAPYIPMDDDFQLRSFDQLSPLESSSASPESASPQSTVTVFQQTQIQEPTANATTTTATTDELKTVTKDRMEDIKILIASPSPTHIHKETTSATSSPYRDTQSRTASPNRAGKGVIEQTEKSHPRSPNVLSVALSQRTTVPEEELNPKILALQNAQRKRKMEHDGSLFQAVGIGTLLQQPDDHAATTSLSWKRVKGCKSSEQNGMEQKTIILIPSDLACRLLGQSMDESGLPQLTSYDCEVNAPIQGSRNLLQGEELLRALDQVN
Summary of the method: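 RT-PCR/capillary electrophoresis fluorescence readout of reporter transcripts from endogenous-TF-driven cis elements in transfected HepG2 cells, 24 h exposure; activity fitted in both directions against DMSO controls.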

[7] = molecular target: Hepatocyte nuclear factor 6 (Homo sapiens) (UniProt Q9UBC0); assay: ATG_HNF6_CIS: Attagene CIS-FACTORIAL HepG2 Assay for human Hepatocyte Nuclear Factor 6 (HNF6) (AID 2282952); settings: HepG2 Attagene cis-factorial HNF6 reporter transcription; actives raise or lower the signal
Chain of Hepatocyte nuclear factor 6 (Homo sapiens) (Q9UBC0 whole entry, looked up): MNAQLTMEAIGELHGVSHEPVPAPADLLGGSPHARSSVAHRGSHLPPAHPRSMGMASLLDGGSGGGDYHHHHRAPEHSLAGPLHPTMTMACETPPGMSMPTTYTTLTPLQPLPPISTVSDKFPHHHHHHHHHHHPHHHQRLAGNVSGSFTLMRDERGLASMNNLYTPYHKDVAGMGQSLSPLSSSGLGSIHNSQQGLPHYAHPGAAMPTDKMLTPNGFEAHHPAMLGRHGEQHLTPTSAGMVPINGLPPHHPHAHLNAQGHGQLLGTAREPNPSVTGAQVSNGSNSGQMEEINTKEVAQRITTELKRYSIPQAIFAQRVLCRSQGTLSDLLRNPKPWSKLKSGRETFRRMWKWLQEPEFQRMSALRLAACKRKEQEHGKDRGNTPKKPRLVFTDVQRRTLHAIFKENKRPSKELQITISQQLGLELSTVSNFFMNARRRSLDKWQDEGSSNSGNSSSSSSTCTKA
Summary of the method: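 HepG2 cells transiently transfected with cis-element-driven multiple reporter transcription units, dosed 24 h; reporter mRNA quantified by RT-PCR, FAM primer extension, HpaI digestion and capillary electrophoresis; bidirectional fit versus DMSO baseline.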

[8] = molecular target: Heat shock factor protein 1 (Homo sapiens) (UniProt Q00613); assay: ATG_HSE_CIS: Attagene CIS-FACTORIAL HepG2 Assay for human Heat Shock Transcription Factor 1 (HSE) (AID 2282953); settings: HepG2 HSE cis-reporter, Attagene RNA transcription; actives raise or lower the signal
Chain of Heat shock factor protein 1 (Homo sapiens) (Q00613 whole entry, looked up): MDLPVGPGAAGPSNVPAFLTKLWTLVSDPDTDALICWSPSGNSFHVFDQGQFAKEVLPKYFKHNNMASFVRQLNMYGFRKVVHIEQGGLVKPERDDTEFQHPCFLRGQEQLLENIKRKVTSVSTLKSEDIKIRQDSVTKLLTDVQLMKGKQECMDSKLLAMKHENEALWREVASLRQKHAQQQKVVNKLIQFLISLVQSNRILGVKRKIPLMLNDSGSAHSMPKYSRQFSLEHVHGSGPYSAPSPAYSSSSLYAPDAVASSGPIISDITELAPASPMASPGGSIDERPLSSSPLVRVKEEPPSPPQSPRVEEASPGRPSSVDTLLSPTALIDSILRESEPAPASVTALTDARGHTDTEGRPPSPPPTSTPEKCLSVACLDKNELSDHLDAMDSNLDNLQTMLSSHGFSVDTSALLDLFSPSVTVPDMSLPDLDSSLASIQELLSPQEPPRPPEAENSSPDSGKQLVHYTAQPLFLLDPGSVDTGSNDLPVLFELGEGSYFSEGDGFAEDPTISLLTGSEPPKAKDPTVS
Summary of the method: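 HepG2 cells transiently transfected with multiple reporter transcription units under cis-regulatory promoter control, measuring endogenous transcription factor activity. After 24 h chemical exposure, reporter mRNA quantified by RT-PCR, fluorescent labelling, HpaI digestion and capillary electrophoresis; bidirectional fit versus DMSO.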

[9] = ATG_MRE_CIS: Attagene CIS-FACTORIAL HepG2 Assay for human Metal Responsive Element (MRE) (AID 2282954); settings: HepG2 MRE cis-reporter transcription, Attagene multiplex; actives raise or lower the signal
Summary of the method: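 Fluorescent reporter fragments separated by capillary electrophoresis give mRNA induction for the MRE unit after 24 h treatment of transfected HepG2 cells. Endogenous transcription-factor activity is read; DMSO serves as negative control and baseline.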

[10] = ATG_PBREM_CIS: Attagene CIS-FACTORIAL HepG2 Assay for human Phenobarbital-responsive Enhancer Module (PBREM) (AID 2282955); settings: HepG2 PBREM cis-reporter, Attagene multiplexed transcription; actives raise or lower the signal
Summary of the method: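 Reporter mRNA read by RT-PCR, 6-FAM primer extension, HpaI digestion and capillary electrophoresis. Transfected HepG2 cells, 24 h compound exposure. Gain or loss of signal fitted bidirectionally relative to DMSO baseline.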

[11] = molecular target: Paired box protein Pax-6 (Homo sapiens) (UniProt P26367); assay: ATG_Pax6_CIS: Attagene CIS-FACTORIAL HepG2 Assay for human Paired Box 6 (PAX6) (AID 2282956); settings: HepG2 CIS-FACTORIAL PAX6 reporter transcription, RNA readout; actives raise or lower the signal
Chain of Paired box protein Pax-6 (Homo sapiens) (P26367 whole entry, looked up): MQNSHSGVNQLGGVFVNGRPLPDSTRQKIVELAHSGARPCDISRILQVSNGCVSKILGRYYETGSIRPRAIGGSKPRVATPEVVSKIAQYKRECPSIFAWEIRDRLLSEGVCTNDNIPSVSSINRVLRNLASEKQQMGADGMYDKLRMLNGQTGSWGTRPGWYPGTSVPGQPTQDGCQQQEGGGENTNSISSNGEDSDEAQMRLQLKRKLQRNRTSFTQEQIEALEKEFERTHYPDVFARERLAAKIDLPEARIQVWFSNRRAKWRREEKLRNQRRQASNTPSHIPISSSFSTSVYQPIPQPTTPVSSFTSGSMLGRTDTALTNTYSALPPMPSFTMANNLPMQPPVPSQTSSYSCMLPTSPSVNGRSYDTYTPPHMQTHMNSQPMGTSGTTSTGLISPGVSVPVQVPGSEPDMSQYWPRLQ
Summary of the method: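 Transient MRTU transfection of HepG2 → compound exposure 24 h → TriZol RNA, oligo(dT) RT → PCR, 6-FAM primer extension, HpaI cut → capillary electrophoresis; activity fitted both directions against DMSO.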

[12] = ATG_PXRE_CIS: Attagene CIS-FACTORIAL HepG2 Assay for human Pregnane X Receptor Element (PXRE) (AID 2282957); settings: HepG2 Attagene CIS-FACTORIAL PXRE reporter, mRNA; actives raise or lower the signal
Summary of the method: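 HepG2 cells transiently transfected with cis-regulated multiple reporter transcription units; endogenous factor activity measured as reporter mRNA 24 h after dosing. RT-PCR, fluorescent primer extension, HpaI digestion, capillary electrophoresis; bidirectional fit versus DMSO baseline.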

[13] = ATG_RORE_CIS: Attagene CIS-FACTORIAL HepG2 Assay for human RAR-related Orphan Receptor Element (RORE) (AID 2282959); settings: HepG2 Attagene cis-factorial RORE reporter, mRNA; actives raise or lower the signal
Summary of the method: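 Readout: fluorescent reporter mRNA by RT-PCR plus capillary electrophoresis, 24 h after dosing transfected HepG2 cells. Endogenous transcription factor activity on a cis promoter element is measured. Gain or loss of signal fitted against DMSO.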

[14] = ATG_Sox_CIS: Attagene CIS-FACTORIAL HepG2 Assay for human SRY-box transcription factor (SOX) (AID 2282960); settings: HepG2 Attagene cis-factorial SOX reporter, mRNA; actives raise or lower the signal
Summary of the method: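 Read-out: fluorescent RT-PCR products of SOX1-linked reporter transcripts resolved by capillary electrophoresis, fitted bidirectionally against DMSO. Transiently transfected HepG2 cells, 24 h after chemical exposure, endogenous transcription factor activity.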

[15] = ATG_SREBP_CIS: Attagene CIS-FACTORIAL HepG2 Assay for human Sterol Regulatory Element Binding (SREBP) (AID 2282962); settings: HepG2 Attagene cis-factorial SREBP reporter, mRNA; actives raise or lower the signal
Summary of the method: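 Transfected HepG2 (cis-regulated reporter library, endogenous TFs) → compound 24 h → total RNA → oligo(dT) RT → reporter-specific PCR → FAM primer extension, HpaI cut → CE fluorescence. Fit bidirectional vs DMSO.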

[16] = molecular target: Signal transducer and activator of transcription 3 (Homo sapiens) (UniProt P40763); assay: ATG_STAT3_CIS: Attagene CIS-FACTORIAL HepG2 Assay for human Signal Transducer and Activator of Transcription 3 (STAT3) (AID 2282963); settings: HepG2, Attagene cis-factorial STAT3 reporter transcription; actives raise or lower the signal
Chain of Signal transducer and activator of transcription 3 (Homo sapiens) (P40763 whole entry, looked up): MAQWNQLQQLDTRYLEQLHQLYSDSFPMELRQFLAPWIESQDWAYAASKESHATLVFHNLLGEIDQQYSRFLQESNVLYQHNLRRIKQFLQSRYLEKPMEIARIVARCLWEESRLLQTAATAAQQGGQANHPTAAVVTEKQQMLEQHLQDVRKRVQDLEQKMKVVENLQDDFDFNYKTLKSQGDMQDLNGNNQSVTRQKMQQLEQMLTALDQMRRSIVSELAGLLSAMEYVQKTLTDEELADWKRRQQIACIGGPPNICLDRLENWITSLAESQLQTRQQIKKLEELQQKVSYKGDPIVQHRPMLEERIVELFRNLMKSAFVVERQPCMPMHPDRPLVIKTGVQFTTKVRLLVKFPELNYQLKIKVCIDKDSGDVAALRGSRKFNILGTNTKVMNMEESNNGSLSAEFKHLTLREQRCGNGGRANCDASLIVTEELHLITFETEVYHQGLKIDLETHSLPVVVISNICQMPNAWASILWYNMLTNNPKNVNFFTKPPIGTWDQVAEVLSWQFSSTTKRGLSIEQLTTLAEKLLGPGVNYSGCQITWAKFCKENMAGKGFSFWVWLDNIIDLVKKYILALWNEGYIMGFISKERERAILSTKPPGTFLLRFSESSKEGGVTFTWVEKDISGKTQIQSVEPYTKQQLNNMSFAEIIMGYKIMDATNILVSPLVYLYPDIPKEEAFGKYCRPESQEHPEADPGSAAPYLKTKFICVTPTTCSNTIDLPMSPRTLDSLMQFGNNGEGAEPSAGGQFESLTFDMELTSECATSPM
Summary of the method: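 Values derive from bidirectional fits relative to DMSO of reporter mRNA levels, measured by RT-PCR with capillary electrophoresis, in HepG2 cells carrying transiently transfected cis-regulated reporter units and exposed 24 h.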

[17] = ATG_TA_CIS: Attagene CIS-FACTORIAL HepG2 Assay for human TA Basal Promoter (AID 2282964); settings: HepG2 Attagene CIS-factorial TA basal promoter reporter; actives raise or lower the signal
Summary of the method: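 HepG2 cells transiently transfected with multiplexed cis-promoter reporter units, dosed 24 h. Reporter mRNA measured by RT-PCR, 6-FAM labelling, HpaI digestion and capillary electrophoresis; bidirectional fit versus DMSO baseline, serving as background control.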

[18] = molecular target: Bile acid receptor (Homo sapiens) (UniProt Q96RI1); assay: ATG_IR1_CIS: Attagene CIS-FACTORIAL HepG2 Assay for human Nuclear Receptor Subfamily 1 Group H Member 4 (NR1H4), IR1 submotif (AID 2282946); settings: IR1 reporter transcription, actives raise or lower the signal
Chain of Bile acid receptor (Homo sapiens) (Q96RI1 whole entry, looked up): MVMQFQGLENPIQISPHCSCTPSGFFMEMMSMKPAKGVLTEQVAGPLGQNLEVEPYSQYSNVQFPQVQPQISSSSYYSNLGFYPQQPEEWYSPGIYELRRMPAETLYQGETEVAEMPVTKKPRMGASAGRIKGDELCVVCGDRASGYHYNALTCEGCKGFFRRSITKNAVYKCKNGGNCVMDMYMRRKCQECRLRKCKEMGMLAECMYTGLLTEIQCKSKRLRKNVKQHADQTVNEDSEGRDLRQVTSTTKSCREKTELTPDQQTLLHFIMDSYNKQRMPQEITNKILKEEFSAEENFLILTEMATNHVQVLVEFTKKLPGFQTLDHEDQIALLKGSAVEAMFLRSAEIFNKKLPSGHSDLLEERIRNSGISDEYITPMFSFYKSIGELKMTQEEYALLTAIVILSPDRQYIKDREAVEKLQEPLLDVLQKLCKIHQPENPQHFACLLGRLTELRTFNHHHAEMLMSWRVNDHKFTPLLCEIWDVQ
Summary of the method: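 HepG2 cells transiently transfected with multiple cis-promoter-driven reporter units to measure endogenous transcription factor activity; 24 h exposure. Reporter mRNA read by RT-PCR, FAM labelling, HpaI digestion and capillary electrophoresis. Bidirectional fit versus DMSO.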

[19] = ATG_PPRE_CIS: Attagene CIS-FACTORIAL HepG2 Assay for human Peroxisome Proliferator-activated Response Element (PPRE) (AID 2282958); settings: HepG2 PPRE cis-element reporter, Attagene transcription factor profiling; actives raise or lower the signal
Summary of the method: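 Read-out: fluorescent reporter mRNA fragments resolved by capillary electrophoresis after RT-PCR. HepG2 cells carried transiently transfected PPRE-driven cis reporter constructs and were dosed for 24 h; gain or loss of signal fitted relative to DMSO.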

[20] = molecular target: Transcription factor Sp1 (Homo sapiens) (UniProt P08047); assay: ATG_Sp1_CIS: Attagene CIS-FACTORIAL HepG2 Assay for human Specificity Protein 1 (Sp1) (AID 2282961); settings: HepG2 Sp1 cis-reporter transcription, actives raise or lower the signal
Chain of Transcription factor Sp1 (Homo sapiens) (P08047 whole entry, looked up): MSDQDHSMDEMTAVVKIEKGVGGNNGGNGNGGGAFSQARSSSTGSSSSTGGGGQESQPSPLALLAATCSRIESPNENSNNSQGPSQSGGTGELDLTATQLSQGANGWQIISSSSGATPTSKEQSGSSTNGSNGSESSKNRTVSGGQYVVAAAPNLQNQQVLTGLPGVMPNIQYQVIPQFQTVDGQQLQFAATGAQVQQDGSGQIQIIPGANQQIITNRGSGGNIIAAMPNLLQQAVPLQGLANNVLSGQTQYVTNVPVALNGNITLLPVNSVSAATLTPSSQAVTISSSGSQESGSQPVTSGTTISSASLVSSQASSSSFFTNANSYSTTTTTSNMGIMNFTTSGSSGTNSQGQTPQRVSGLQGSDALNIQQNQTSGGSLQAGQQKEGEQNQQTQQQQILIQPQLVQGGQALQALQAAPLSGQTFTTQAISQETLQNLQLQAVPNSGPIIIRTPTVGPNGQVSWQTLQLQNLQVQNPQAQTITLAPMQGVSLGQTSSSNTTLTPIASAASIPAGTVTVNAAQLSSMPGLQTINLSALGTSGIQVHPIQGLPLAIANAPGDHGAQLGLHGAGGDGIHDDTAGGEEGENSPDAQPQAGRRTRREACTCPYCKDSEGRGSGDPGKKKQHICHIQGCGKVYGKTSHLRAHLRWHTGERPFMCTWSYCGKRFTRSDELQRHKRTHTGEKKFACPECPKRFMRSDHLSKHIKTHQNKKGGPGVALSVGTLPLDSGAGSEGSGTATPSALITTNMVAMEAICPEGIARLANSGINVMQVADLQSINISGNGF
Summary of the method: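 Read-out: fluorescence of 6-FAM-labeled, HpaI-digested RT-PCR products separated by capillary electrophoresis. HepG2 cells carried transfected cis-element reporter units and were exposed to chemicals for 24 h; gain or loss of signal fitted relative to DMSO.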

CCCCOC(=O)CCCCCCCCC(=O)OCCCC
outcome [1]: inactive | outcome [2]: inactive | outcome [3]: inactive | outcome [4]: inactive | outcome [5]: inactive | outcome [6]: inactive | outcome [7]: inactive | outcome [8]: inactive | outcome [9]: inactive | outcome [10]: inactive | outcome [11]: inactive | outcome [12]: inactive | outcome [13]: inactive | outcome [14]: inactive | outcome [15]: inactive | outcome [16]: inactive | outcome [17]: inactive

FC(F)(F)C(F)(F)C(F)(F)C(F)(F)C(F)(F)C(F)(F)CCI
outcome [1]: inactive | outcome [18]: inactive | outcome [3]: inactive | outcome [4]: inactive | outcome [6]: inactive | outcome [8]: inactive | outcome [9]: inactive | outcome [10]: inactive | outcome [11]: inactive | outcome [12]: inactive | outcome [19]: inactive | outcome [13]: inactive | outcome [14]: inactive | outcome [15]: inactive | outcome [16]: inactive | outcome [17]: inactive

C=CCOC(=O)c1ccccc1C(=O)OCC=C
outcome [1]: inactive | AC50 [18]: 25.9 µM (active) | outcome [3]: inactive | outcome [4]: inactive | outcome [6]: inactive | outcome [7]: inactive | outcome [8]: inactive | outcome [9]: inactive | outcome [11]: inactive | AC50 [12]: 26.7 µM (active) | outcome [13]: inactive | outcome [14]: inactive | outcome [15]: inactive | outcome [16]: inactive | outcome [17]: inactive

CCCCC(CC)COC(=O)CC(C(=O)OCC(CC)CCCC)S(=O)(=O)O (stereo not given)
outcome [1]: inactive | outcome [2]: inactive | outcome [3]: inactive | outcome [4]: inactive | outcome [5]: inactive | AC50 [6]: 0.000743 µM (active) | outcome [8]: inactive | outcome [10]: inactive | outcome [11]: inactive | AC50 [12]: 1.1 µM (active) | outcome [19]: inactive | outcome [13]: inactive | outcome [14]: inactive | outcome [20]: inactive | AC50 [15]: 14.2 µM (active) | outcome [16]: inactive | outcome [17]: inactive
